FGF22 binding: FGF22 (human) thermal shift binding; hit rate 1.5% among 340,000; recombinant FGF22 thermal shift, SYPRO orange fluorescence; percent of sucrose octasulfate shift, DMSO zero; activity (Tm shift, normalised), % at 9.99 µM; Q9HCT0;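 active = mean Tm shift, scaled 0 neutral to 100 positive control, at about 1.3% or above, every replicate too, limit read from the data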
Target sequence (Q9HCT0 whole entry, looked up): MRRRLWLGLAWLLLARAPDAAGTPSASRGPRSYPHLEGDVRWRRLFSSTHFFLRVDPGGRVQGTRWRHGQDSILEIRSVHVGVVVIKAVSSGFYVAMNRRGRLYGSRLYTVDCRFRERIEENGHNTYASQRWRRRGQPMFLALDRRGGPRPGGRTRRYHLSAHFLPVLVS
ERAP1 inh: inhibitors of human ERAP1 aminopeptidase; recombinant ERAP1, Leu-AMC fluorescence, 60 min; inhibition, % at 10.7 µM; Q9NZ08; hit rate 0.15% among 340,000;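 active = mean replicate inhibition of at least 30%, or all replicates individually reaching that 30% level; inactive = mean below 30% and not every replicate reaching it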;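 note: 0% = neutral control wells and 100% = L-leucinethiol positive control wells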
Casp6 inh: inhibitors of human caspase-6 | purified caspase-6, Z-VEID-R110 cleavage fluorescence | inhibition, % at 12.5 µM | hit rate 0.53% among 350,000 | AID 686996;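 active = mean inhibition across replicates at least about 35%, with every replicate also reaching that limit, limit read from the data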;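 note: 0% = median of neutral control wells and 100% = no fluorescence left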
Target sequence (P55212 24-179 limits assumed): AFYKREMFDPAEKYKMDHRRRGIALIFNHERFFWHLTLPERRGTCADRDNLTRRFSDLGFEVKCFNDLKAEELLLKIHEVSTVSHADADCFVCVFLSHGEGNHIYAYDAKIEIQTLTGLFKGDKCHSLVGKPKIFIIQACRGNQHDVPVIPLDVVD
Target sequence (P55212 194-293 limits assumed): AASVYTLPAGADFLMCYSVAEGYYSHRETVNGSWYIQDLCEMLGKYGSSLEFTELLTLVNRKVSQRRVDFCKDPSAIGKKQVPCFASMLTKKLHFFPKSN
SIRT5 inh: blocks human SIRT5 desuccinylation of peptide | Q9NXA8 | inhibition, % at 15 µM | AID 652115 | hit rate 1.1% among 330,000 | Purified SirT5, succinyl-peptide AMC, trypsin-coupled fluorescence; in the data active = inhibition above about 15%
* = called active by the depositor; . = no result shown; ! = repeats disagree. The list is not random: actives were taken first. Their share in the collection is about 3.1%.

SMILES	FGF22 binding	ERAP1 inh	Casp6 inh	SIRT5 inh
CO[C@H]1CN(C)C(=O)c2cc(NC(=O)c3ccccc3F)ccc2OC[C@H](C)N(C)C[C@H]1C	0.0	0.5	0.2	-14.5
CN(C(=O)COc1ncnc2sccc12)c1ccccc1	43.3*	2.7	-0.2	1.0
COc1ccc(OCCN2CCC(C(=O)NC(c3ccc(OC)cc3)c3ccccn3)CC2)cc1 (stereo not given)	-0.3	-3.8	-1.4	.
O=C(CCCN1C(=O)/C(=C\c2cccs2)SC1=S)Nc1cccc(C(=O)O)c1	0.7	-1.2	-1.3	.
COc1ccc(CN(C)C[C@H]2Oc3c(NC(=O)Nc4ccc(C(F)(F)F)cc4)cccc3C(=O)N([C@H](C)CO)C[C@H]2C)cc1	-0.7	-0.9	-1.0	3.8
Cc1nc(NC(=O)CCl)sc1C(=O)N(C)C	43.3*	2.6	0.1	-6.4
COc1c(/C=C2\SC(=Nc3ccccc3Cl)NC2=O)cccc1[N+](=O)[O-]	0.5	2.3	-0.5	-2.2
O=C(O)c1ccc2c(c1)C(=O)/C(=C\c1ccco1)C2=O	0.1	1.3	40.6*	12.7
O=C(N/N=C/c1ccccn1)c1cc(-c2cccc3ccccc23)n[nH]1	0.3	3.4	1.4	-3.7
Cc1cc(C)cc(N2CC(c3nc4ccccc4n3C)CC2=O)c1 (stereo not given)	-0.1	102.6*	0.1	0.0
c1ccc2c(c1)CCN(C1=Nc3cccc4cccc1c34)C2	43.0*	-3.9	-0.3	-1.2
COc1ccc(C(=O)C2CCCN(C(=O)c3c4c(nn3C)CCCC4)C2)cc1F (stereo not given)	.	0.3	-1.6	-2.8
C[C@H](CO)N1C[C@H](C)[C@@H](CN(C)Cc2cncnc2)Oc2cc(C3=CCCC3)ccc2S1(=O)=O	-0.2	-3.9	-1.4	0.9
CO[C@@H]1CN(C)C(=O)c2cc(NC(C)=O)ccc2OC[C@@H](C)N(Cc2ccncc2)C[C@H]1C	-0.4	2.2	.	-1.0
Cc1ccccc1Nc1ccc2nonc2c1[N+](=O)[O-]	0.2	-4.4	1.8	29.1*
CCOC(=O)Sc1nc2ncncc2[nH]1	43.3*	-2.0	-3.0	0.7
CCCNC(=O)[C@@H]1[C@@H](CO)[C@@H]2Cn3c(ccc(C4=CCCC4)c3=O)[C@@H]2N1C(=O)CC1CC1	0.2	0.7	1.4	-8.0
Cc1ccc2nc(N(CCCN(C)C)C(=O)c3ccc(S(=O)(=O)N4CCCCCC4)cc3)sc2c1	0.0	-6.0	-4.2	-2.1
O=C(C1CCOCC1)N1C[C@H]2[C@@H](c3ccccc31)[C@H](CO)N2Cc1ccccc1	.	0.5	-1.8	6.0
O=C(NCCCc1ccccc1)c1ccc(-n2cncn2)c([N+](=O)[O-])c1	-0.5	-2.5	0.1	-5.0
COc1ccc(Nc2nc(Cl)nc(N3CCN(c4ccc(OC)cc4)CC3)n2)cc1	0.1	-3.0	3.4	-5.1
O=C(C[C@H]1CC[C@H](NC(=O)C2CC2)[C@H](CO)O1)NCc1ccccc1Cl	0.1	-0.2	-1.6	-3.1
C[C@H]1CN([C@@H](C)CO)S(=O)(=O)c2ccc(-c3cccc(F)c3)cc2O[C@@H]1CN(C)S(=O)(=O)c1ccc(F)cc1	0.0	1.3	-0.7	18.2*
Cc1cc(C(=O)NCC(=O)OCC(=O)NCCc2ccccc2)ccc1[N+](=O)[O-]	43.8*	3.7	7.1	-0.4
C[C@@H]1CCCCO[C@@H](CN(C)S(=O)(=O)c2ccc(F)cc2)[C@@H](C)CN([C@@H](C)CO)C(=O)c2cc(NS(=O)(=O)c3ccccc3)ccc2O1	-0.3	3.9	2.2	16.2*
SMILES	FGF22 binding	ERAP1 inh	Casp6 inh	SIRT5 inh
CN(C)c1ccc(NS(=O)(=O)c2ccc(-c3csnn3)cc2)cc1	-0.1	2.3	6.2	.
CCCC#Cc1ccc([C@H]2[C@@H](CO)N3C(=O)CN(C(=O)c4ccccn4)C[C@@H]23)cc1	.	0.9	0.4	-0.7
N#Cc1cccc(NC(=O)CSc2sc3c(O)cc(=O)[nH]c3c2C#N)c1	.	0.4	34.7	3.7
C[C@@H]1CN([C@H](C)CO)C(=O)c2cc(NC(=O)Nc3ccc(C(F)(F)F)cc3)ccc2O[C@@H](C)CCCCO[C@H]1CN(C)S(=O)(=O)c1ccccc1	0.3	0.9	0.0	4.4
O=C(CSC1=Nc2ccccc2C2CC=NN12)Nc1ccc2c(c1)OCO2 (stereo not given)	1.1	-2.8	2.7	-2.2
COc1ccc(S(=O)(=O)Nc2ccc3c(c2)C(=O)N([C@@H](C)CO)C[C@H](C)[C@H](CN(C)S(=O)(=O)c2ccc(Cl)cc2)OCCCC[C@@H](C)O3)cc1	.	0.9	0.7	22.0*
CCCNC(=O)Nc1ccc2c(c1)C(=O)N(C)[C@H]1CC[C@H](CC(=O)OC)O[C@@H]1CO2	.	1.3	-16.1	-5.3
O=C(NC1CCCCC1)C(c1ccnc2ccccc12)N1CCc2ccccc2C1 (stereo not given)	-0.3	-0.1	76.2*	-1.7
C[C@H]1CN([C@@H](C)CO)C(=O)CCCn2nncc2CO[C@@H]1CN(C)C(=O)Nc1ccc(F)cc1	-0.2	14.9	1.7	1.8
COCC(=O)N(C)C[C@H]1Oc2ncc(Br)cc2C(=O)N([C@H](C)CO)C[C@H]1C	-0.4	3.3	-1.0	-1.1
CCOC(=O)c1c(CSc2ccsc2)n(C)c2cc(Br)c(O)c(CN(C)C)c12	-0.2	.	-2.9	20.3*
COc1ccc(CCNC(=S)NCCc2c[nH]c3ccccc23)cc1	1.4*	.	-0.4	0.1
CC(C)CCNC(=O)NC(=O)COC(=O)CCN=C1NS(=O)(=O)c2ccccc21	44.4*	0.2	-1.5	1.9
CC1=NCCN1CCNC(=O)Nc1cc(C)cc(C)c1	-0.3	.	-0.2	21.4*
O=C(COC(=O)CCC(=O)c1ccc(Cl)cc1)NCc1ccc(F)cc1	43.1*	2.7	-3.2	.
CO[C@@H](CN(C)S(=O)(=O)c1ccc(Cl)cc1)[C@H](C)CN(C(=O)Nc1ccccc1F)[C@@H](C)CO	0.2	-0.6	0.4	-1.2
CC(O)(CS(=O)(=O)Cc1ccccc1)C(=O)Nc1cccc(C(F)(F)F)c1 (stereo not given)	0.1	2.0	39.8*	-0.1
O=C(c1ccccc1)N1[C@H](CO)[C@H](c2ccccc2)C12CN(CCC(F)(F)F)C2	0.0	1.1	-0.8	-4.8
COC(=O)C1=C(C)N(C)C(=S)NC1c1ccc(Cl)cc1 (stereo not given)	44.2*	0.0	0.8	2.6
CCCc1cc(-c2n[nH]c(C(=O)OCC)c2-c2cscn2)c(O)cc1O	0.4	0.9	45.0*	4.6
CCC(=O)Nc1nc2ccc([N+](=O)[O-])cc2s1	-0.1	3.2	-3.3	-0.8
COc1ccc(S(=O)(=O)N[C@H]2CC[C@@H](CC(=O)NCCc3ccccc3)O[C@@H]2CO)cc1	0.0	-7.6	-0.7	-2.1
NNS(=O)(=O)c1ccc2c(c1)Cc1cc(S(=O)(=O)NN)ccc1-2	-0.1	6.7	48.3*	8.6

High-throughput results: PubChem, Broad Institute
